According to PubChem BioAssay AID743446 (Broad Institute, 2014):
Measured potencies and affinities stand elsewhere. Unmarked numbers belong to inactive results. How the calls were made is not given here.

Assay: viability loss in HEK293 cells – cell-based, plate reader, cherry-picked samples, cytotoxicity control, dose response (AID 743446)
Conditions: active compounds read low; at 26 µM unless noted

Row | SMILES | max activity
1 | CCCCCc1ccc(-c2ccc(C(=O)O)cc2)nc1 | 34.4% [at 0.8 µM]
2 | Cc1ccc2nc(NC(=O)CCCC(=O)O)sc2c1 | 12.5%
3 | Cc1cccc(-n2ncc3c(N4CCOCC4)ncnc32)c1 | 28.5%
4 | C[C@H]1CCCCO[C@@H](CN(C)C(=O)Nc2ccc3c(c2)OCO3)[C@@H](C)CN([C@@H](C)CO)C(=O)c2cc(NC(=O)NC3CCCCC3)ccc2O1 | 26.2% [at 23.5 µM]
5 | COc1ccc(C(=O)Nc2nnc(-c3ccco3)s2)cc1 | -21.3% [at 3 µM]
6 | COC(=O)c1c(N)sc(C(=O)NCCc2ccccc2)c1C | 16.2% [at 3 µM]
7 | O=C(C[C@@H]1C[C@H]2c3cc(NC(=O)c4ccc5c(c4)OCO5)ccc3O[C@H]2[C@@H](CO)O1)NCc1ccc(Oc2ccccc2)cc1 | -15.7% [at 0.05 µM]
8 | Cc1ccnc(N2C(=O)c3ccccc3C2Nc2ccc3c(c2)OCCO3)c1 (centres undefined) | 25.2% [at 0.05 µM]
9 | NCC[C@H]1CC[C@H](NS(=O)(=O)Cc2ccccc2)[C@@H](CO)O1 | 24.3%
10 | CN1c2ccc(-c3ccc(F)cc3)cc2[C@H]2[C@H](CCN2C(=O)Nc2ccc(F)cc2)[C@H]1CO | 39.2% [at 1.6 µM]
11 | O=c1c2c(nc3cc(-c4ccc(F)cc4)[nH]n13)CCCC2 | -12.8%
12 | C[C@H]1CCCCO[C@@H](CN(C)C(=O)Nc2ccc(F)cc2)[C@@H](C)CN([C@@H](C)CO)C(=O)c2cc(NC(=O)C3CCCCC3)ccc2O1 | -14.5% [at 6 µM]
13 | COc1ccc2oc(-c3ccccc3)cc(=O)c2c1 | -14.7% [at 12 µM]
14 | Cc1cc(-c2ccccc2)n2ncc(-c3ccccc3)c2n1 | 19.9% [at 0.8 µM]
15 | c1nc(CCO[C@H]2CCCCO2)cc2cc3c(cc12)OCO3 | 9.43%
16 | CCc1nnc2cccc(Cl)n12 | -9.24% [at 1.6 µM]
17 | Cn1cccc1C(=O)OCC(=O)Nc1ccc2c(c1)OCCO2 | -17.1%

Row | SMILES | max activity
18 | CN(C)c1ccc(NC(=O)c2cnsn2)cc1 | -9.61% [at 12 µM]
19 | O=C(Nc1cccc(C(=O)O)c1)Nc1ccccc1Cl | -26.9% [at 6 µM]
20 | COc1ccc(S(=O)(=O)Nc2ccc3c(c2)C(=O)N([C@@H](C)CO)C[C@@H](C)[C@H](CN(C)C(=O)Nc2cccc4ccccc24)OCCCC[C@H](C)O3)cc1 | 35.8% [at 12 µM]
21 | c1ccc(-n2cnnc2SCc2cn3cccnc3n2)cc1 | 82.5% [at 0.8 µM]
22 | Brc1ccc(-c2nc(-c3ccccn3)no2)o1 | -10%
23 | O=C(NCc1ccc(F)cc1)c1cc(C2CCCCN2S(=O)(=O)c2cccs2)on1 (centres undefined) | 15.1% [at 0.38 µM]
24 | COc1cc(C(=O)Nc2nc(-c3cccs3)cs2)cc(OC)c1OC | 53.9% [at 6 µM]
25 | COc1ccc(C(=O)CN2C(=O)c3ccccc3S2(=O)=O)cc1 | -13.3% [at 0.05 µM]
26 | O=C(Nc1ccc(Cl)cc1)Nc1ccccc1C(=O)O | 16.5% [at 0.1 µM]
27 | Cc1ccc(NC(=O)c2cnn(-c3ccccc3)c2C)cc1C | 11.5% [at 0.05 µM]
28 | O=C(NCCc1ccc(Cl)cc1)c1ccc2c(c1)OCCO2 | 19.7% [at 0.8 µM]
29 | C[C@H](CO)N1C[C@H](C)[C@H](CN(C)S(=O)(=O)c2ccc(C(F)(F)F)cc2)OCc2ccccc2-c2c(n(C)c3ccccc23)C1=O | -10.7% [at 1.6 µM]
30 | C[C@H](CO)N1C[C@H](C)[C@@H](CN(C)C(=O)Nc2ccc3c(c2)OCO3)Oc2c(cccc2N(C)C)C1=O | -7.24% [at 0.8 µM]
31 | C[C@H](CO)N1C[C@H](C)[C@H](CN(C)C(=O)Cc2ccccc2)OCCCC[C@H](C)Oc2ccc(NC(=O)Nc3ccc(C(F)(F)F)cc3)cc2C1=O | 12.5% [at 3 µM]
32 | COc1ccc(C(=O)CC(Sc2ccccc2N)c2ccc(OC)cc2)cc1 (centres undefined) | 24.8% [at 0.8 µM]
33 | O=C(Nc1ccc(N2CCOCC2)cc1)c1cnccn1 | -6.24% [at 3 µM]
34 | CCn1cc(S(=O)(=O)Nc2cccnc2)cn1 | 9.79% [at 0.38 µM]
